Several values for one entry are separate records, joined by “and”; a condition that tells them apart may be missing. Identical values can stand only once. Out of some 5,500 compounds screened, about 2,000 (36%) were called active. Roughly 18% stayed inconclusive and do not appear here. Rule as the data show it: active = normalized growth mostly below about 0.91 (no sharp cut-off); inconclusive = no clear call, values can overlap the other calls; inactive = mostly above about 0.92. The list shows a part of the results.
Experiment: chemical genetic growth profiling, strain panel (AID 1159580);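 also: tested at 20 µM; growth read once vehicle control cultures reached saturation at 30 °C; 1 = growth at the plate median or of vehicle wells; lower values mean less growth of the strain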
Conditions: growth OD
[1] = S. cerevisiae deletion strains, locus YBR229C, strain ROT2, active compounds read low
[2] = S. cerevisiae deletion strains, locus YDL101C, strain DUN1, active compounds read low
[3] = S. cerevisiae deletion strains, locus YDL134C, strain PPH21, active compounds read low
[4] = S. cerevisiae deletion strains, locus YDR150W, strain NUM1, active compounds read low
[5] = S. cerevisiae deletion strains, locus YEL061C, strain CIN8, active compounds read low
[6] = S. cerevisiae deletion strains, locus YHR030C, strain SLT2, active compounds read low
[7] = S. cerevisiae deletion strains, locus YJR043C, strain POL32, active compounds read low
[8] = S. cerevisiae deletion strains, locus YKL190W, strain CNB1, active compounds read low
[9] = S. cerevisiae deletion strains, locus YLR039C, strain RIC1, active compounds read low
[10] = S. cerevisiae deletion strains, locus YLR262C, strain YPT6, active compounds read low
[11] = S. cerevisiae deletion strains, locus YMR263W, strain SAP30, active compounds read low
[12] = S. cerevisiae deletion strains, locus YNL322C, strain KRE1, active compounds read low
[13] = S. cerevisiae deletion strains, locus YPL241C, strain CIN2, active compounds read low

Measured: normalized growth

O=C1CSC(c2cccnc2)N1c1ccc(C2CCCCC2)cc1 (configuration not stated)
inactive: S. cerevisiae deletion strains, locus YAL013W, strain DEP1, active compounds read low 1 | [1] 1.01 | [2] 1.03 | [3] 0.941 | [4] 1.05 | [5] 0.999 | S. cerevisiae deletion strains, locus YGR078C, strain PAC10, active compounds read low 1.01 | [6] 1.28 | S. cerevisiae deletion strains, locus YHR087W, strain rtc3, active compounds read low 1.02 | [7] 1.02 | S. cerevisiae deletion strains, locus YJR075W, strain HOC1, active compounds read low 0.941 | [8] 0.945 | [9] 0.926 | S. cerevisiae deletion strains, locus YLR058C, strain SHM2 (second series), active compounds read low 0.991 | S. cerevisiae deletion strains, locus YLR085C, strain ARP6, active compounds read low 0.917 | [10] 0.888 | S. cerevisiae deletion strains, locus YML094W, strain GIM5, active compounds read low 1.07 | S. cerevisiae deletion strains, locus YMR219W, strain ESC1, active compounds read low 1.02 | [11] 1.06 | S. cerevisiae deletion strains, locus YNL153C, strain GIM3, active compounds read low 1.01 | S. cerevisiae deletion strains, locus YNL298W, strain CLA4 (second series), active compounds read low 0.951 | [12] 1 | S. cerevisiae deletion strains, locus YNR030W, strain Alg12, active compounds read low 0.963 | S. cerevisiae deletion strains, locus YPL055C, strain LGE1, active compounds read low 1.04 | [13] 1.09 | S. cerevisiae deletion strains, locus YPR135W, strain CTF4, active compounds read low 0.832 | S. cerevisiae strains, strain wild type, active compounds read low 0.96

CN1C(=O)CC[C@H]1c1cccnc1
inactive: S. cerevisiae deletion strains, locus YBR021W, strain FUR4, active compounds read low 1 | [1] 1 | S. cerevisiae deletion strains, locus YCL029C, strain bik1, active compounds read low 1.02 | S. cerevisiae deletion strains, locus YDL035C, strain GPR1, active compounds read low 1.02 | S. cerevisiae deletion strains, locus YDL074C, strain BRE1, active compounds read low 1.04 | [2] 1.01 | [3] 1 | S. cerevisiae deletion strains, locus YDL185W, strain tfp1, active compounds read low 1.03 | S. cerevisiae deletion strains, locus YDL192W, strain arf1, active compounds read low 1.01 | S. cerevisiae deletion strains, locus YDR101C, strain arx1, active compounds read low 1.05 | [4] 0.992 | S. cerevisiae deletion strains, locus YDR162C, strain NBP2, active compounds read low 1.01 | S. cerevisiae deletion strains, locus YDR318W, strain mcm21, active compounds read low 1.02 | S. cerevisiae deletion strains, locus YDR388W, active compounds read low 1.02 | S. cerevisiae deletion strains, locus YDR502C, strain sam2, active compounds read low 1.04 | [5] 0.993 | S. cerevisiae deletion strains, locus YER110C, active compounds read low 1.03 | S. cerevisiae deletion strains, locus YER155C, strain BEM2, active compounds read low 0.992 | S. cerevisiae deletion strains, locus YER167W, strain BCK2, active compounds read low 0.997 | S. cerevisiae deletion strains, locus YGL078C, strain dbp3, active compounds read low 1.03 | S. cerevisiae deletion strains, locus YGL086W, strain mad1, active compounds read low 1.03 | S. cerevisiae deletion strains, locus YGL248W, strain PDE1, active compounds read low 1.02 | S. cerevisiae deletion strains, locus YGR135W, strain pre9, active compounds read low 1.01 | S. cerevisiae deletion strains, locus YGR229C, strain SMI1, active compounds read low 1.01 | S. cerevisiae deletion strains, locus YGR252W, strain gcn5, active compounds read low 1.11 | [6] 0.997 and 1.05 | S. cerevisiae deletion strains, locus YHR079C, strain IRE1 (second series), active compounds read low 1.03 | S. cerevisiae deletion strains, locus YHR079C, strain IRE1, active compounds read low 1.04 | S. cerevisiae deletion strains, locus YHR094C, strain hxt1, active compounds read low 1.01 | S. cerevisiae deletion strains, locus YHR129C, strain ARP1, active compounds read low 0.993 | S. cerevisiae deletion strains, locus YHR200W, strain rpn10, active compounds read low 1.01 | S. cerevisiae deletion strains, locus YIL066C, strain RNR3, active compounds read low 1.01 | S. cerevisiae deletion strains, locus YIL073C, strain SPO22, active compounds read low 1.07 | S. cerevisiae deletion strains, locus YIL125W, strain kgd1, active compounds read low 1.02 | S. cerevisiae deletion strains, locus YIR030C, strain dcg1, active compounds read low 1.02 | S. cerevisiae deletion strains, locus YJL095W, strain BCK1, active compounds read low 1.01 and 1.02 | S. cerevisiae deletion strains, locus YJL134W, strain LCB3, active compounds read low 0.996 | S. cerevisiae deletion strains, locus YJL168C, strain set2, active compounds read low 1 | S. cerevisiae deletion strains, locus YJL187C, strain SWE1 (second series), active compounds read low 1.01 | [7] 1.02 | S. cerevisiae deletion strains, locus YJR066W, strain TOR1, active compounds read low 0.992 | S. cerevisiae deletion strains, locus YKL009W, strain mrt4, active compounds read low 1.03 | S. cerevisiae deletion strains, locus YKL068W, active compounds read low 1.01 | S. cerevisiae deletion strains, locus YKL085W, strain MDH1 (second series), active compounds read low 1.01 | S. cerevisiae deletion strains, locus YKL085W, strain MDH1, active compounds read low 1.01 | [8] 1 | S. cerevisiae deletion strains, locus YKR001C, strain vps1, active compounds read low 1.03 | [9] 1.02 | S. cerevisiae deletion strains, locus YLR058C, strain SHM2, active compounds read low 1 | S. cerevisiae deletion strains, locus YLR102C, strain apc9, active compounds read low 1.02 | S. cerevisiae deletion strains, locus YLR113W, strain HOG1, active compounds read low 1.06 | [10] 1.04 | S. cerevisiae deletion strains, locus YLR268W, strain sec22, active compounds read low 1.03 | S. cerevisiae deletion strains, locus YLR330W, strain CHS5, active compounds read low 0.999 | S. cerevisiae deletion strains, locus YLR342W, strain FKS1 (second series), active compounds read low 1.01 | S. cerevisiae deletion strains, locus YLR371W, strain rom2, active compounds read low 0.983 | S. cerevisiae deletion strains, locus YLR418C, strain cdc73, active compounds read low 1.03 | S. cerevisiae deletion strains, locus YML016C, strain PPZ1, active compounds read low 0.993 | S. cerevisiae deletion strains, locus YML032C, strain rad52, active compounds read low 1.02 | S. cerevisiae deletion strains, locus YML124C, strain tub3, active compounds read low 1.01 | S. cerevisiae deletion strains, locus YMR078C, strain ctf18, active compounds read low 1.02 | S. cerevisiae deletion strains, locus YMR223W, strain ubp8, active compounds read low 1.01 | [11] 1 | S. cerevisiae deletion strains, locus YMR307W, strain GAS1, active compounds read low 0.998 | S. cerevisiae deletion strains, locus YNL067W, strain RPL9B, active compounds read low 1.01 | S. cerevisiae deletion strains, locus YNL183C, strain NPR1, active compounds read low 0.992 | S. cerevisiae deletion strains, locus YNL233W, strain BNI4, active compounds read low 1.01 | S. cerevisiae deletion strains, locus YNL250W, strain rad50, active compounds read low 1.02 | S. cerevisiae deletion strains, locus YNL271C, strain bni1, active compounds read low 1.02 | S. cerevisiae deletion strains, locus YNL298W, strain CLA4, active compounds read low 1.04 | S. cerevisiae deletion strains, locus YNL307C, strain MCK1, active compounds read low 1.03 | [12] 0.993 | S. cerevisiae deletion strains, locus YNR052C, strain pop2, active compounds read low 1.02 | S. cerevisiae deletion strains, locus YOL006C, strain TOP1, active compounds read low 1.04 | S. cerevisiae deletion strains, locus YOL012C, strain htz1 0.58 | S. cerevisiae deletion strains, locus YOL147C, strain pex11, active compounds read low 1.04 | S. cerevisiae deletion strains, locus YOR061W, strain CKA2, active compounds read low 1.01 | S. cerevisiae deletion strains, locus YOR069W, strain VPS5, active compounds read low 0.997 | S. cerevisiae deletion strains, locus YOR136W, strain idh2, active compounds read low 1.02 | S. cerevisiae deletion strains, locus YOR144C, strain elg1, active compounds read low 1.01 | S. cerevisiae deletion strains, locus YOR184W, strain ser1, active compounds read low 1.03 | S. cerevisiae deletion strains, locus YOR231W, strain MKK1, active compounds read low 1.04 | S. cerevisiae deletion strains, locus YOR316C, strain cot1, active compounds read low 1.04 | [13] 0.995 | S. cerevisiae deletion strains, locus YPL256C, strain CLN2, active compounds read low 1.16 | S. cerevisiae deletion strains, locus YPR119W, strain clb2, active compounds read low 1 | S. cerevisiae deletion strains, locus YPR141C, strain kar3, active compounds read low 1 | S. cerevisiae deletion strains, locus YPR163C, strain tif3, active compounds read low 1.06 | S. cerevisiae deletion strains, locus YPR167C, strain met16, active compounds read low 1.01 | S. cerevisiae deletion strains, strain wtn01, active compounds read low 1.04
